We go through 69 compounds from PMC4552634, “A New Set of Chemical Starting Points with Plasmodium falciparum Transmission-Blocking Potential for Antimalarial Drug Discovery” (PLoS ONE, 2015).

Usually % Inhibition stands for the change of the read-out against control, counted positive when it falls.

About 3,200 (25%) of roughly 13,000 compounds showed an effect of 50% or more. The list shows a part of the results.

The subject of this assay is P. falciparum stage V gametocytes. More on the design: BacTiter-Glo ATP luminescence viability of purified stage V gametocytes in 384-well plates, per cent inhibition versus DMSO. The conditions noted are these: 48 h, 5 µM; inhibitor.
As to `O=C(NCCCN1CCOCC1)c1csc(Nc2ccc(Cl)c(Cl)c2)n1` [TCMDC-123719], the “% Inhibition” value is -63.94%.
Then `O=C(Nc1cc2cc(-c3ccc(CN4CCCCC4)cc3)ccc2n2cnnc12)NC1CCCC1` [TCMDC-136882], with 63.39%; and `CSc1cccc(NC(=O)Nc2ccc(I)c(OCCN(C)C)c2)c1` [TCMDC-139123], with 6.817%; and `CCOc1ccc(Nc2cc(C)nc(Nc3ccc(OCC)cc3)n2)cc1` [TCMDC-125772], with -32.28%.
Under `CCCCCCCN1CCC(CC(=O)Nc2ccnc3ccc(OC)cc23)C(CC)C1` (stereo not drawn) [TCMDC-139299] stands -28.07%.
With `COc1ccc2ccccc2c1CCCCN1CCN(CC(c2ccc(F)cc2)N2CCC(N3CCCC3)CC2)CC1` (stereo not drawn) [TCMDC-135866], the “% Inhibition” value is given as 9.799%.
On to `Fc1ccccc1CNc1ncc(-c2ccsc2)c(-c2nccs2)n1` [TCMDC-125366], for which the “% Inhibition” value is on record as 77.55%.
Then `CC1CN(c2nc(NCCc3ccc(O)cc3)nc(NCc3ccccc3-c3ccc(C(F)(F)F)cc3)n2)CC(C)N1` (stereo not drawn) [TCMDC-138324], with 26.39%; and `C=CCc1cc(Cc2cnc(N)nc2N)c2ccc(C)nc2c1O` [TCMDC-137628], with -3.473%.
Under `O=S(=O)(c1ccc(OCc2ccc(Cl)cc2)cc1)c1cc2c(c(-c3ccc(F)cc3)c1)CCN(CC1CC1)CC2` [TCMDC-135736] stands 93.21%; under `O=C(NC(Nc1ccc([N+](=O)[O-])cc1)C(Cl)(Cl)Cl)c1ccc(Cl)cc1` (stereo not drawn) [TCMDC-125818], 63.58%; under `COc1cccc(OC2CCN(C(=O)c3ccc(-c4ccc(N5CCCC5=O)cc4C)cc3)CC2)c1` [TCMDC-136524], 29.3%.
Under `Oc1ccccc1CNC1CCCCC1NCc1ccccc1O` (stereo not drawn) [TCMDC-138468] stands 62.18%; under `Cc1nc2ccc3ccc(CNc4ccc5c(c4)CN([C@H](CCC(=O)O)C(=O)O)C5=O)cc3c2c(=O)[nH]1` [TCMDC-138033], 21.85%; under `COC(=O)c1cccc(NC(=O)NC2CCN(c3ccnc(Nc4cc(OC)c(OC)c(OC)c4)n3)C2)c1` (stereo not drawn) [TCMDC-133630], -28.99%.
As to `Cc1nc(-c2ccc3c(c2)CCN(CCC2CCC(NC(=O)c4cc5cccc(Cl)c5[nH]4)CC2)CC3)no1` (stereo not drawn) [TCMDC-140071], the “% Inhibition” value is recorded as -33.37%.
In the case of `O=C(/C=C/c1cc(F)c(F)cc1F)N1CCC(CN2CCC(c3c[nH]c4ccccc34)CC2)CC1` [TCMDC-140383], the “% Inhibition” value is reported as -20.73%.
Take `CCN(CC)CCN(Cc1ccc(-c2ccc(C(F)(F)F)cc2)cc1)C(=O)Cn1c(CCc2cc(F)cc(F)c2F)nc(=O)c2ccccc21` [TCMDC-140955]: the “% Inhibition” value is reported as 88.67%.
In the case of `CCC[C@@H]([C@@H](CC1CCCCC1)C(=O)N[C@H](C(=O)Nc1nccc(N)n1)C(C)(C)C)N(O)C=O` [TCMDC-138127], the “% Inhibition” value was 6.724%.
Then `O=C(CNc1ccc(Cl)c(S(=O)(=O)N2CCCC2)c1)Nc1ccc(Br)cc1F` [TCMDC-125102], with 24.63%; and `CC(NC(=O)c1ccc(O)c(-c2ccc(Cl)c(Cl)c2)c1)C(=O)NCCN1CCCC1` (stereo not drawn) [TCMDC-140827], with -9.232%; and `Cc1[nH]c(C)c(-c2ccc(-c3ccc(Cl)cc3)cc2)c(=O)c1Cl` [TCMDC-137416], with 50.46%.
On to `CCN(CC)CCN(Cc1ccc(-c2ccc(Cl)cc2)cc1)C(=O)Cn1c(CCc2cccc(F)c2F)nc(=O)c2ccccc21` [TCMDC-141054], for which the “% Inhibition” value is given as 39.4%.
On to `CC(C)NCc1ccc(-c2ccc(NS(=O)(=O)c3cccc4cccnc34)cc2)cc1` [TCMDC-136476], for which the “% Inhibition” value came to 32.43%.
Then `CC(C)c1nc(N2CCN(C(=S)NCc3ccccc3)CC2)c(C#N)c2c1COC(C)(C)C2` [TCMDC-124093], with 85.74%; and `O=C(Nc1ccc(OC2CCN(Cc3ccc(F)cc3)CC2)c(Cl)c1)c1ccccc1` [TCMDC-133751], with 2.198%.
Turning to `Cc1ccc(Cn2ncc(N3CCC(N)CC3)c(Cl)c2=O)cc1NC(=O)Nc1ccc(-c2ccccc2)cc1` [TCMDC-141932], the “% Inhibition” value is 107.1%.
Under `CCNc1cc(C(=O)N[C@@H](Cc2ccccc2)[C@H](O)CNC(C)(C)CCCC(C)C)cc(N2CCCC2=O)c1` [TCMDC-138889] stands 7.674%.
Then `Cc1cccc2nc(-c3ccc(-c4cccc(CN5CCC(CCN6CCCCC6)CC5)c4)s3)[nH]c12.O=C(O)C(F)(F)F` [TCMDC-133923], with 107.3%; and `O=C(/C=C/c1ccc(Cl)cc1)NCCCCCN1CCC(C(=O)Nc2cccc(Cl)c2)CC1` [TCMDC-136119], with -9.305%; and `O=C(/C=C/c1ccc(Cl)c(Cl)c1)NCCCCCN1CCCN(C(=S)Nc2ccc(Cl)cc2)CC1` [TCMDC-135893], with 2.458%.
Then `O=C(CC1CCCCC1)NCC(NCCCNc1cc(=O)c2ccccc2[nH]1)c1cc(Br)cc(Br)c1` (stereo not drawn) [TCMDC-140315], with -37.31%.
For the compound `Cc1ccc(NC(=O)NC2CCN(c3ccnc4ccccc34)C2)cc1` (stereo not drawn) [TCMDC-133576], the “% Inhibition” value was -20.26%.
Then `c1nc2nc3c(c(Nc4ccc5c(c4)CCC5)n2n1)CCC3` [TCMDC-123573], with -7.89%; and `Nc1ccc(-c2nc3c(ccc4ccccc43)[nH]2)cc1` [TCMDC-124395], with 24.31%.
Turning to `Cc1cc(CNCCCCCCNCc2cccc([N+](=O)[O-])c2)ccc1O` [TCMDC-140413], the “% Inhibition” value is 32.63%.
Then `COc1ccc2nccc([C@@H](O)CN3CCC(NCc4cc5cccnc5[nH]4)CC3)c2n1` [TCMDC-140769], with 87.86%; and `Cc1cc(F)ccc1Oc1nc(Nc2ccc(N3CCOCC3)c(F)c2)nc2c1S(=O)(=O)CCC2` [TCMDC-135096], with 20%.
Regarding `COc1cc(NCCCNCc2cn(Cc3cc(Br)cc(Br)c3)c3ccccc23)nc2ccccc12` [TCMDC-140677], the “% Inhibition” value was 108.1%.
Then `CCC[C@@H]([C@@H](CC1CCCCC1)C(=O)NC(C(=O)Nc1nccs1)C(CC)c1ccccc1)N(O)C=O` (stereo partly drawn) [TCMDC-137999], with -15.87%; and `CC(C)(CN)c1nc(-c2ccc(Cl)c(O)c2)c(-c2ccncc2)[nH]1` [TCMDC-140369], with -60.83%; and `COc1cc2nc(C)nc(Nc3cccc(Br)c3)c2cc1OC` [TCMDC-131939], with -0.682%.
Then `O=C(CCCCCNC(=O)c1ccc(O)c(-c2ccc(Cl)c(Cl)c2)c1)NCCN1CCCCC1` [TCMDC-140856], with 8.201%; and `O=S(=O)(Nc1cc2c(cc1O)CCN(C1CCC1)CC2)c1ccc(-c2ccc(F)cc2)cc1` [TCMDC-136084], with -82.22%; and `CC1CC(C)CN(S(=O)(=O)c2cc(C(=O)Nc3cccc([N+](=O)[O-])c3)ccc2Br)C1` (stereo not drawn) [TCMDC-124626], with -10.68%.
Then `O=C(/C=C/c1ccc(Cl)c(Cl)c1)N1CCC(CN2CCC(c3c[nH]c4ccc(O)cc34)CC2)CC1` [TCMDC-139786], with 94.36%; and `CCCCCCc1c(C)[nH]c2cc(OC)ccc2c1=O` [TCMDC-138010], with 73.98%.
`O=C(NCCCc1ccccc1)c1ccc(O)c(-c2cc(Cl)cc(Cl)c2)c1` [TCMDC-140159]: the “% Inhibition” value was -73.77%.
Consider `COCCN(C)CCCOc1cc2c(cc1OC)ncn2-c1cc(OCc2ccccc2C(F)(F)F)c(C(N)=O)s1` [TCMDC-135214], for which the “% Inhibition” value was 33.23%.
Then `C=CCc1ccc(C[C@H](NC(=O)OC(C)(C)C)C(=O)OC)cc1` [TCMDC-138140], with 103.3%; and `CO/C(=C\C=C\c1cc2cc(Cl)c(Cl)cc2[nH]1)C(=O)NC1CCN(CCNc2ccccc2)CC1` [TCMDC-139535], with -22.32%.
As to `O=C(/C=C/c1ccc(Cl)c(Cl)c1)NCCCCCCN1CCCN(C(=O)Nc2cccc(Cl)c2)CC1` [TCMDC-135939], the “% Inhibition” value is -30.78%.
Turning to `CCCCCCOc1ccc(C(=O)NCCCC2CCCN(CCCCCNC(=O)C=Cc3ccc(Cl)c(Cl)c3)C2)cc1` (stereo not drawn) [TCMDC-139581], the “% Inhibition” value is 50.48%.
Then `FC(F)(F)c1ccc(/C=C/c2cncnc2Nc2ccc3nc(Cc4ccccc4)[nH]c3c2)cc1` [TCMDC-138660], with -4.612%.
Under `CN(C)Cc1ccc(-c2ccc3ccnc(N)c3c2)cc1` [TCMDC-136790] stands 60.33%; under `CC(C)Sc1nc2c(c(=O)n1CCc1ccccc1)C1(CCCC1)Cc1ccccc1-2` [TCMDC-123891], -12.92%; under `CC(C)(C)OC(=O)[C@H](CC(N)=O)NC(=O)c1ccc(-c2ccc(-c3nc4cc(C(F)(F)F)ccc4[nH]3)s2)cc1` [TCMDC-132340], -23.75%.
Then `COc1cc2nc(N3CCC(CNC(=O)c4ccc(-c5ccc(C(=O)N(C)C)cc5C)cc4)CC3)nc(N3CCN(C)CC3)c2cc1OC` [TCMDC-138724], with 15.4%; and `COc1cccc(C2CCN(CCN3CCC(NC(=O)c4ccc(-c5ccc(C#N)cc5)cc4)CC3)CC2)c1` [TCMDC-138860], with -1.987%.
As for `CCN1CCN(c2cc(C)c3cc(NC(=O)c4cccc([N+](=O)[O-])c4)ccc3n2)CC1` [TCMDC-125577], the “% Inhibition” value was found to be 8.914%.
As to `FC(F)(F)c1ccc2[nH]c(-c3cccc(-c4ccc(CNCC5CCCO5)cc4)c3)nc2c1.O=C(O)C(F)(F)F` (stereo not drawn) [TCMDC-133103], the “% Inhibition” value was -16.51%.
Then `CNCCNCc1cccc(-c2ccc(-c3nc4cc(C(F)(F)F)ccc4[nH]3)s2)c1.O=C(O)C(F)(F)F` [TCMDC-132830], with 50.68%; and `O=C(Nc1ccc(Cn2ncc(N3CCCNCC3)c(Cl)c2=O)cc1)Nc1ccc(SC(F)(F)F)cc1` [TCMDC-133320], with -14.71%; and `CCc1cccc(-n2c(=O)c3cccnc3n2CC(=O)NCc2ccccc2Cl)c1` [TCMDC-125159], with 19.11%.
`CO/C(=C\C=C\c1cc2cc(Cl)c(Cl)cc2[nH]1)C(=O)NCCCN1CCN(c2cccc(O)c2)CC1` [TCMDC-139248]: the “% Inhibition” value was 6.724%.
Then `OC(CNc1cccc(Cl)c1)Cn1c2ccc(Cl)cc2c2cc(Cl)ccc21` (stereo not drawn) [TCMDC-125716], with 20.85%; and `O=C(NC1CCC1)C1CCN(C(c2ccccc2)c2cc(F)cc(F)c2)CC1` (stereo not drawn) [TCMDC-135514], with -3.594%.
As to `COC(=O)c1cc(/C(C)=N/Nc2nc3ccccc3[nH]2)ccc1O` [TCMDC-139075], the “% Inhibition” value is -14.17%.
Then `Cn1c(=O)c2cc(C(=O)NCCCN3CCCCCC3)sc2c2ccccc21` [TCMDC-123889], with 59.14%.
